Experimental data reported in PubChem BioAssay (NCATS).
Records with an inconclusive call do not appear. Calls of active or inactive are those of the source. Calls follow the shape of the dose curve; as a rule, active = well fitted inhibition curve with a large enough effect; inconclusive = small, poorly fitted or top-dose-only effect; inactive = flat fitted curve, though single readings scatter.

Tests used:
[1] = test system: CRL-7250; assay: Cytotoxic Profiling of Annotated Libraries Using Quantitative High-Throughput Screening (AID 1296008); details: Five cell lines viability, CellTiter-Glo ATP luminescence, 48-72 h; max response: active compounds read low; also: potency is read from the fitted curve at half-maximal effect; as to max response: % is scaled to controls: 0 for no effect and ±100 for the full control effect
Method in brief: (§1)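 Cytotoxicity was measured as CellTiter-Glo ATP luminescence, read after 10 min at room temperature. Compound treatment of the cells lasted 48 or 72 hr at 37 degrees Celsius in a qHTS format.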

[2] = test system: HaCat; assay: as above; details: Five cell lines viability, CellTiter-Glo ATP luminescence, 48-72 h; max response: active compounds read low
Method in brief: as §1

[3] = test system: KB-3-1; assay: as above; details: Five cell lines viability, CellTiter-Glo ATP luminescence, 48-72 h; max response: active compounds read low
Method in brief: as §1

[4] = test system: NIH3T3; assay: as above; details: Five cell lines viability, CellTiter-Glo ATP luminescence, 48-72 h; max response: active compounds read low
Method in brief: as §1

[5] = test system: HACAT; assay: qHTS assay to identify novel small-molecules to repurpose for Merkel cell carcinoma treatment (AID 1296009); details: MCC and control cell lines, CellTiter-Glo viability, 72 h; at 44.8 µM (top of the series) unless noted
Method in brief: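 72 hr, 37 degree celsius; NPC 8-pt / MIPE 11-pt dose response; compound pinned in DMSO; CellTiter-Glo, 10 min RT, luminescence; normalized to no-cell and DMSO controls.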
Also: nearly all actives have a fitted effect of over 60% in size.

CC(C)CCCCC(=O)N[C@@H](CO)C(=O)N[C@@H](CC(C)C)C(=O)[C@@]1(CO)CO1
inactive: max response [1] -2.59% | outcome [2] | max response [3] -12% | max response [4] -2.24% | outcome [5]

CC1OC2OC(=O)C3(C)CC4C5(CO5)C5=CC(=O)OC(C)(C)C5=CC(=O)C4(C)C(C1=O)C23 (stereo not given)
inactive: max response [1] -8.36% | outcome [2] | outcome [3] | max response [4] 1.81% | outcome [5] inactive [at 17.4 µM]

CN(C)CCOc1cc(NS(=O)(=O)c2c(Cl)cc(C(F)(F)F)cc2Cl)ccc1Cl
inactive: max response [1] 2.92% | outcome [2] | max response [3] -11% | outcome [4] | outcome [5]

CC1=CC2/C=C(\C)CCC(O)C/C=C/C(=O)OC23C(=O)NC(CC(C)C)C3C1C (stereo not given)
inactive: max response [1] -1.17% | outcome [2] | outcome [3] | outcome [4] | outcome [5] inactive [at 17.4 µM]

C=C(C)[C@@H]1CC[C@]2(C(=O)O)CC[C@]3(C(=O)O)[C@H](CCC4[C@@]5(C)CCC(=O)C(C)(C)C5CC[C@]43C)C12 (stereo not given in full)
inactive: max response [1] -13.3% | outcome [2] | max response [3] 4.42% | max response [4] -2.4% | outcome [5] inactive [at 17.4 µM]

C=C1CCC2C(C)(C(=O)O)CCCC2(C)C1CCC1=CCOC1=O (stereo not given)
inactive: outcome [1] | outcome [2] | max response [3] -6.84% | outcome [4] | outcome [5]

O=C(NCCCNc1nc(Nc2cccc(CN3CCOCC3)c2)ncc1C1CC1)C1CCC1
inactive: outcome [2] | outcome [5]
active: Potency [1] 5.8 µM | Potency [3] 20.6 µM | Potency [4] 4.61 µM

COC(=O)c1ccnc(-c2cc(C(=O)Nc3ccc(C4(N)CC4)cc3)ccn2)c1
inactive: max response [1] -5.77% | outcome [2] | max response [3] -6.68% | max response [4] -5.19% | outcome [5]

O=C(Nc1cc(C(F)(F)F)ccc1N1CCCCC1)c1ccncc1
inactive: max response [1] -7.1% | outcome [2] | max response [3] -6.53% | max response [4] 1.75% | outcome [5]

CCC/C=C/C=C/C1CC(O)C2(O)C(=O)OCC12 (stereo not given)
inactive: outcome [1] | outcome [2] | max response [3] 7.96% | max response [4] 4.66% | outcome [5]

O=S(=O)(N[C@H]1CCCC[C@@H]1N1CCOCC1)c1ccc(Cl)cc1
inactive: max response [1] -16% | outcome [2] | max response [3] 1.51% | outcome [4] | outcome [5]

O=C([C@@H](Cc1cccc(C(F)(F)F)c1)NS(=O)(=O)c1cc(F)c2c(c1)CCNC2)N1CCCC1
inactive: outcome [1] | outcome [2] | outcome [3] | outcome [4] | outcome [5]

C=C(C)C1CCC2(C(=O)O)CCC3(C)C(CCC4C5(C)C(C=O)C(O)C(C)(C)C5CCC43C)C12 (stereo not given)
inactive: max response [1] -7.47% | outcome [2] | outcome [3] | max response [4] 0.383% | outcome [5] inactive [at 17.4 µM]

CC(C)(C)Sc1c(CC(C)(C)C(=O)O)n(Cc2ccc(Cl)cc2)c2ccc(OCc3ccc4ccccc4n3)cc12
inactive: max response [1] -0.604% | outcome [2] | outcome [3] | max response [4] 1.54% | outcome [5]

CC#CCn1c(N2CCCC(N)C2)nc2c1c(=O)n(Cc1nc(C)c3ccccc3n1)c(=O)n2C (stereo not given)
inactive: max response [1] 0.556% | outcome [2] | outcome [3] | outcome [4] | outcome [5]

CC(C)(C)c1ccc(C(=O)Nc2cn3cc(-n4ccnc4)ccc3n2)cc1
inactive: outcome [1] | outcome [2] | max response [3] 7.42% | max response [4] -1.43% | outcome [5]

CC[C@H](C)/C=C(C)/C=C/C1=CC2=C(Cl)C(=O)[C@](C)(O)[C@H](OC(C)=O)[C@H]2CO1
inactive: max response [1] -9.34% | outcome [2] | max response [3] -1.44% | outcome [4] | outcome [5]

Cc1nc2cc(C(=O)NCc3ccccn3)nn2c(C)c1Cc1cccc(Cl)c1
inactive: outcome [1] | outcome [2] | max response [3] -9.98% | max response [4] 3.03% | outcome [5]

COc1ccc2cc(-c3cc(-c4cc(Cl)cc(Cl)c4)nn3C(C)c3ccc(C(=O)NCCC(=O)O)cc3)ccc2c1 (stereo not given)
inactive: max response [1] 2.03% | outcome [2] | max response [3] -23.8% | outcome [4] | outcome [5]

C=C1C(=O)O[C@@H]2/C=C(\CO)CC/C=C(\CO)[C@H](OC(C)=O)C(OC(=O)C(C)CC)C12 (stereo not given in full)
inactive: max response [1] -5.38% | outcome [2] | outcome [3] | max response [4] -1.91% | outcome [5] inactive [at 17.4 µM]

Fc1ccc(N2CCN(CCC3OCCc4ccccc43)CC2)cc1 (stereo not given)
inactive: max response [1] -11.3% | outcome [2] | max response [3] -21.6% | max response [4] -0.639% | outcome [5]

NC(=O)c1cccc2[nH]c(-c3ccc(C4CCCN4)cc3F)nc12 (stereo not given)
inactive: outcome [1] | outcome [2] | outcome [3] | outcome [4] | outcome [5]

CN(C)N(C)C(=O)[C@@]1(Cc2ccccc2)CCCN(C(=O)[C@@H](Cc2c[nH]c3ccccc23)NC(=O)C(C)(C)N)C1
inactive: max response [1] -26.9% | outcome [2] | max response [3] 4.19% | max response [4] -7.17% | outcome [5]

Cc1cc(OCCCS(C)(=O)=O)cc(C)c1-c1cccc(COc2ccc(C3=CC(=O)NS3=O)cc2)c1 (stereo not given)
inactive: max response [1] 3.79% | outcome [2] | max response [3] 3.57% | max response [4] -0.311% | outcome [5]

C=C1CCC2C(C)(C)CCCC2(C)C1CC/C(C)=C\CO (stereo not given)
inactive: max response [1] 3.55% | outcome [2] | max response [3] 1.75% | outcome [4] | outcome [5]

C=C1CC[C@H]2C(=C)CC[C@H]3C(=C)C(=O)O[C@@H]3[C@@H]12
inactive: max response [1] -11.6% | outcome [2] | max response [3] -8.05% | max response [4] -3.18% | outcome [5]

CCC(C)C1NC(=O)C(Cc2ccccc2)NC(=O)C(CCCCCC(=O)C(O)CO)NC(=O)C2CCCCN2C1=O (stereo not given)
inactive: max response [1] -4.29% | outcome [2] | outcome [3] | outcome [4] | outcome [5] inactive [at 17.4 µM]

C=CC(=O)N1CC(N2CCN(C(=O)CNc3cc(C4CC4)c(Cl)cc3O)CC2)C1
inactive: outcome [1] | outcome [2] | outcome [3] | outcome [4] | outcome [5]

CC1=C2C[C@@]3(C)C(CCC[C@@H]3C)C(O)C2OC1=O (stereo not given in full)
inactive: max response [1] 2.27% | outcome [2] | max response [3] 5.15% | outcome [4] | outcome [5]

CC(C)[C@@H](c1ccc(C(F)(F)F)cc1CN(Cc1cc(C(F)(F)F)cc(C(F)(F)F)c1)c1nnn(C)n1)N1CCC(C(=O)O)CC1
inactive: max response [1] -8.05% | outcome [2] | max response [3] -11.9% | max response [4] 4.8% | outcome [5]

O=C(NCc1ccc(OC(F)(F)F)cc1)C1c2c(F)cccc2C(=O)N1CCc1ccccn1 (stereo not given)
inactive: max response [1] -3.88% | outcome [2] | max response [3] 4.96% | max response [4] -2.89% | outcome [5]

CC(=O)O[C@@H]1CC[C@@]2(C)[C@H](CC[C@@H]3[C@@H]2C[C@H](OC(C)=O)[C@]2(C)[C@@H](C(C)=O)CC[C@@H]32)C1
inactive: max response [1] -9.5% | outcome [2] | max response [3] -28.9% | max response [4] -22.7% | outcome [5]

C=C1C(OC2OC(CO)C(O)C(O)C2O)CC2C(C)(C)C(O)CCC2(C)C1CC/C(C)=C\COC(=O)CC(=O)O (stereo not given)
inactive: max response [1] -0.672% | outcome [2] | outcome [3] | max response [4] 3.9% | outcome [5] inactive [at 17.4 µM]

CCCCC1CCC(c2nc(-c3ccncc3)no2)CC1 (stereo not given)
inactive: max response [1] -23.2% | outcome [2] | max response [3] -26.8% | max response [4] -3.82% | outcome [5]

C[C@@H](NC(=O)C(=O)c1c[nH]c2ccc([N+](=O)[O-])cc12)c1ccccc1
inactive: outcome [1] | outcome [2] | max response [3] -11% | max response [4] 3.7% | outcome [5]

CN(C)c1ccc(NC(=O)NS(=O)(=O)c2ccc(Cl)cc2)cc1
inactive: max response [1] -11.7% | outcome [2] | outcome [3] | max response [4] -5.53% | outcome [5]

CNCCC(c1cccs1)c1ccc(O)c2ccccc12 (stereo not given)
inactive: max response [1] 3.5% | outcome [2] | max response [3] 6.48% | outcome [4] | outcome [5]

CC(NCCCc1cccc(C(F)(F)F)c1)c1cccc2ccccc12 (stereo not given)
inactive: max response [1] 1.05% | outcome [2] | max response [3] -6.75% | max response [4] 3.68% | outcome [5] inactive [at 17.4 µM]

CC(C)Nc1nc(Nc2ccccc2)nc(-c2ccccc2)n1
inactive: max response [1] -10.5% | outcome [2] | max response [3] -2.52% | max response [4] -18.6% | outcome [5]

CC/C=C\CC1C(=O)C=CC1(CCCCC1CCC(=O)O1)OC(C)=O (stereo not given)
inactive: outcome [1] | outcome [2] | max response [3] 4.62% | max response [4] 4.76% | outcome [5]

CC(=O)OC1CC(C)C2(CCC3(CC(=O)OC3O)O2)C2(C)CCCC(C)(C)C12 (stereo not given)
inactive: outcome [1] | outcome [2] | max response [3] 0.411% | max response [4] 0.0681% | outcome [5] inactive [at 17.4 µM]

C=C1CCCC2(C)CCC(C(C)(C)OC3OC(C)C(O)C(O)C3OC(=O)/C(C)=C\C)CC12 (stereo not given)
inactive: max response [1] 3.11% | outcome [2] | max response [3] -8.14% | outcome [4] | outcome [5] inactive [at 17.4 µM]

CCCN1CCC=C(c2cc(-c3ccc(C)cc3)no2)C1
inactive: outcome [1] | outcome [2] | max response [3] 9.64% | outcome [4] | outcome [5]

CCn1c(=O)n([C@H]2CCCN(c3nccc(-c4cc5ccccc5o4)n3)C2)c2ccccc21
inactive: outcome [1] | outcome [2] | max response [3] -9.5% | outcome [4] | outcome [5]

COc1cc(O)cc(/C=C/c2cccc(O)c2)c1
inactive: max response [1] 0.366% | outcome [2] | outcome [3] | max response [4] -7.28% | outcome [5]

Cc1cc(C)c(S(=O)(=O)n2cc(C)cc2C)c(C)c1
inactive: max response [1] -3.09% | outcome [2] | max response [3] 2.85% | outcome [4] | outcome [5]

CC(=O)O[C@]1(C(C)=O)CC[C@H]2[C@@H]3CCC4=CC(=O)CCC4=C3[C@@H](c3ccc(N(C)C)cc3)C[C@@]21C
inactive: outcome [1] | outcome [2] | max response [3] -14.7% | max response [4] -1.52% | outcome [5]

COc1ccc(CCN(C)CCCOc2nsc(-c3ccccc3)n2)cc1OC
inactive: outcome [1] | outcome [2] | max response [3] -3.88% | outcome [4] | outcome [5]
